Experimental data taken from PubChem BioAssay (Tox21).
Records with an inconclusive call do not appear. A number with no mark means an inactive call. The source made the active and inactive calls. Calls follow the shape of the dose curve; as a rule, active = well fitted inhibition curve with a large enough effect in the repeat runs; inconclusive = weak or mixed curves, or effect the other way; inactive = no such curve, though single readings can be large or run the other way.

The compounds below were run against Nuclear receptor ROR-gamma (Homo sapiens) (UniProt P51449) (assay: qHTS assay to identify small molecule antagonists of the retinoid-related orphan receptor gamma (ROR-gamma) signaling pathway (AID 1159521; also: nearly all actives have a fitted effect of over 50% in size; as to activity change, negative = inhibition: top concentration of the series differs between compounds)). Settings: Tet-on RORgamma CHO cells, RORE-luciferase, 16 h; series mostly up to 92.4 µM; activity change, negative = inhibition: at the top concentration.
From the text: U.S. Tox21 Program National Center for Advancing Translational Sciences [NCATS] NIH Chemical Genomics Center [NCGC] U.S. Environmental Protection Agency [EPA] National Institutes of Environmental Health Sciences [NIEHS] National Toxicology Program [NTP] U.S. Food and Drug Administration [FDA] Tox21 Assay Overview: Nuclear steroid hormone receptors are involved in many biological processes including inflammatory responses, cell proliferation, and apoptosis. Environmental factors or compounds disrupting these nuclear receptor pathways and gene expression may promote susceptibility to immunotoxicants and autoimmune diseases. One important group of these expression factors are the retinoid-related orphan receptors. To assess compounds that may interfere with the retinoid-related orphan receptor gamma (ROR-gamma) transcription factor, a cell-based luciferase assay was used. The CHO cell-based assay utilizes a TET-inducible ROR expression factor and ROR response element-LUC reporter gene. Reporter gene activity was induced using Doxycycline Hyclate and measured after 16 hr incubation. Tet-on ROR gamma CHO cells were used to screen against the Tox21 10K compound library for ROR gamma antagonists by quantification of decreased reporter gene activity in terms of decreased luminescence.
Tox21 Assay Protocol Summary: Tet-on ROR gamma CHO cells were dispensed at 1,000 cells in 4 uL of culture medium per well into white wall/solid bottom 1536-well plates using a Multidrop Combi (Thermo Scientific, Waltham, MA) dispenser. Following incubation at 37 C and 5% CO2 for 4 hr, 23 nL of compounds dissolved in DMSO, positive controls or DMSO only were transferred by a Pintool station (Kalypsys, San Diego, CA) and after 2 hr incubation at 37 C, one ul of 1 uM (final concentration) of Doxycycline Hyclate was added to all the wells by using a Flying Reagent Dispenser (FRD) (Aurora Discovery, San Diego, CA). After 16 hr incubation at 37 C and 5% CO2, 5 uL of ONE-Glo reagent (Promega Corporation, Madison, WI) was added to each assay plate using FRD. After 30 min incubation at room temperature, luminescence was quantified on a ViewLux plate reader (Perkin Elmer, Waltham, MA).
% is scaled to controls: 0 for no effect and ±100 for the full control effect; potency is read from the fitted curve at half-maximal effect.

SMILES | activity change, negative = inhibition | Potency
O=C1c2ccccc2C(=O)C1c1ccc2cc(S(=O)(=O)O)cc(S(=O)(=O)O)c2n1 | 39.3% | –
CC(=O)c1ccc(Cl)c(Cl)c1Cl | -0.566% | –
COc1ccc(/C(C)=C/C(=O)O)c(OC)c1 | 28% [at 42.5 µM] | –
Clc1ccccc1-c1nc(-c2ccncc2)no1 | 82% [at 42.5 µM] | –
COc1cccc([C@H](O)C2CCN(CCc3ccc(F)cc3)CC2)c1OC | -25.1% | –
C[Si](C)(C)O[Si](C)(C)O[Si](C)(C)C | 18.7% | –
O=[N+]([O-])c1ccccc1CCO | -0.162% | –
CCC(C(=O)O)c1ccc(N2Cc3ccccc3C2=O)cc1 (stereo not given) | 157% [at 42.5 µM] | –
C[C@H]1C[C@H]2[C@@H]3CCC4=CC(=O)C=C[C@]4(C)[C@@]3(F)[C@@H](O)C[C@]2(C)[C@@]1(O)C(=O)COP(=O)(O)O | -0.22% | –
O=S(=O)(O)c1cc(Cl)c(Cl)cc1Cl | -29.7% | –
CCCCCC1CCC(=O)O1 (stereo not given) | -2.63% | –
CC(C(=O)O)c1ccc(/C=C2\CCCCC2=O)cc1 (stereo not given) | 187% [at 42.5 µM] | –
OCC(O)c1ccccc1 (stereo not given) | -11.3% | –
O=C(O)CCc1nc2ccccc2[nH]1 | 7.07% [at 42.5 µM] | –
Cc1c(N=C=O)cccc1N=C=O | 12% | –
CC(COc1ccccc1)NC(C)C(O)c1ccc(O)cc1 (stereo not given) | 8.32% [at 42.5 µM] | –
C=Cc1ccc(C=C)cc1 | 9.53% | –
O=C1CCCN1CCO | -25.2% | –
CCCCCCCCC(=O)OCC(C)OC(=O)CCCCCCCC (stereo not given) | 11.6% | –
CC(C)C[C@H](NC(=O)[C@H](Cc1ccccc1)NC(=O)c1cnccn1)B(O)O | – | 0.0473 µM (active)

SMILES | activity change, negative = inhibition | Potency
O=C(c1ccc(Cl)cc1)c1ccc(Cl)cc1 | 25.5% | –
O=C(O)c1ccc2cc(O)ccc2c1 | 128% | –
C=CC(C)CCC=C(C)C (stereo not given) | 13.3% | –
COc1ccc(/C=C/c2cc(OC)cc(=O)o2)cc1 | 9.28% [at 42.5 µM] | –
CCOc1ccc(NC(C)=O)cc1N | 51.5% | –
CCCCOc1ccc(N)cc1 | 49.8% | –
CC(C(=O)O)c1ccc2c(c1)Cc1cccnc1O2 (stereo not given) | 31.2% [at 42.5 µM] | –
N#C[C@@H]1CC(F)(F)CN1C(=O)CNC1CC2CCC(C1)N2c1ncccn1 (stereo not given in full) | -8.18% | –
Cc1c(Nc2ncccc2C(=O)O)cccc1C(F)(F)F | -21.8% [at 42.5 µM] | –
COc1ccc(CN(CCN(C)C)c2ncccn2)cc1 | 5.9% [at 42.5 µM] | –
O=C1OC(=O)C2CC=CCC12 (stereo not given) | -1.4% | –
COc1ccc(C(=O)Nc2ccccc2)cc1[N+](=O)[O-] | 75.4% | –
CC(=O)c1cccnc1 | -14.6% | –
c1ccc(-c2ccc(-c3ccccc3)cc2)cc1 | 98.3% [at 19 µM] | –
O=C(Nc1ccc2c(c1)Cc1ccccc1-2)C(F)(F)F | 58% | –
CO[C@@H]1COCC[C@@H]1N[C@@H]1CC[C@@](C(=O)N2CCc3ncc(C(F)(F)F)cc3C2)(C(C)C)C1 | 12.7% | –
CCCCCCCCCC(C)C=O (stereo not given) | 67.1% | –
CCCCC(CC)COCCC#N (stereo not given) | 10.3% | –
CC(O)C(C)O (stereo not given) | 4.49% | –
O=C(O)c1ccc(O)c(O)c1 | -6.91% | –
